Source: PubChem (University of Kansas High Throughput Screening Laboratory)
The list is not random: actives were taken first. Their share in the collection is about 3.5%.
mHTT-CaM PPI inh – mutant huntingtin-calmodulin interaction inhibitors – biochemical, AlphaScreen, primary screen | inhibition, % at 15 µM | 190,000 tested, 3.6% active | AID 1671202, 2021 | AlphaScreen His-mHTT/GST-CaM binding, luminescence | P42858
Pf apPOL block – Pf-apPOL inhibitors, biochemical, fluorescence; Plasmodium falciparum apicoplast DNA polymerase (apPOL); Recombinant Pf-apPOL, molecular beacon fluorescence, 1.5 h; inhibition, % at 10 µM; 210,000 tested, 0.25% active
Each line names hits and unclear results; the compound was inactive in the other large screens; ! = a repeat was not active. Rule as the data show it: active = inhibition above about 50%; inactive = the rest.

CCn1cc(/C=C2\C(=O)NC(=O)N(c3ccc(Br)cc3)C2=O)c2ccccc21	none
Cc1cc(C)c2c(=O)n(C(=O)c3cccs3)sc2n1	Pf apPOL block 100 (no result: mHTT-CaM PPI inh)
O=C(Cc1cccc(F)c1)N1CCc2[nH]cnc2C1c1ccccn1 (configuration not stated)	mHTT-CaM PPI inh 70.4
COCCn1cc2c3c(cccc31)CN(C(=O)Cc1ccccc1Cl)CC2	mHTT-CaM PPI inh 71
O=S(=O)(c1ccc(Cl)c(Cl)c1Cl)n1nnc2ccccc21	none
Cc1c(Nc2nc3nonc3nc2Nc2ccc(Cl)cc2)c(=O)n(-c2ccccc2)n1C	none
CC(C)CC1C(=O)N(Cc2cn(Cc3ccco3)nn2)CCS(=O)(=O)N1Cc1ccc(-c2ccc(Cl)cc2)cc1 (configuration not stated)	none
O=Cc1ccc(-c2ccc(S(=O)(=O)O)cc2)o1	mHTT-CaM PPI inh 76.5
OCCN(Cc1ccccc1)CC(O)COc1ccc(Cl)cc1Cl (configuration not stated)	mHTT-CaM PPI inh 51
CN(C)CCNC(=O)COc1ccc(C23CC4CC(CC(C4)C2)C3)cc1	mHTT-CaM PPI inh 95
O=C(c1ccc(F)cc1)N1CCC(CCNS(=O)(=O)c2ccccc2F)CC1	none
O=C1CC(c2ccccc2Cl)CC2=C1C(c1coc3ccccc3c1=O)Nc1ccccc1N2 (configuration not stated)	none
CCC1=NN(C(=O)c2cccc(Cl)c2)C(O)(C(F)(F)F)C1 (configuration not stated)	none
COC(=O)c1ccccc1NC(=O)C1=C(C)C(=O)OC12CCCCC2	none
CC1(C(=O)O)NC(c2ccccc2O)C2C(=O)N(c3ccccc3)C(=O)C21 (configuration not stated)	none
COc1ccc(/C(C#N)=C/c2cccc(Br)c2)cc1OC	none
COc1ccc(Br)cc1/C=C1/N=C(c2ccc(Br)cc2)OC1=O	none
Cc1ccc2c(c1)N(C(=O)Cn1cnc(-c3nc(C)cs3)c1)CCO2	none
Cc1c(Cl)cccc1NC(=O)C(=O)NCC(O)c1ccc(C(F)(F)F)cc1 (configuration not stated)	none
Cc1ccn2c(NC(=O)CC(C)C)c(-c3ccccc3C)nc2c1	none
N#CC1=C(N)Oc2n[nH]c(-c3ccccc3)c2C12c1ccccc1-c1ccccc12	mHTT-CaM PPI inh 90
CC(=O)N1CCC2(CC1)N=C(c1ccccc1O)CC(c1ccc(Cl)cc1)N2 (configuration not stated)	none
Cc1csc(COc2ccc(C(=O)N3CCNC(=O)C3)cc2)n1	none
O=C(Oc1ccc2c(c1)OC(=Cc1ccco1)C2=O)c1ccco1	none
N#Cc1cccc(-c2cn3c(n2)N(C(=O)c2ccccc2)CCC3)c1	none
CC1=Nc2ccccc2C1=Cc1sc(=N)n(-c2nccs2)c1O	mHTT-CaM PPI inh 100
Cc1cc(C)nc(SCc2cc(=O)c(OC(=O)c3cc4ccccc4o3)co2)n1	mHTT-CaM PPI inh 92
COc1nn(C)cc1C(=O)N1CCC(c2nnc(-c3ccco3)o2)CC1	none
O=C(Nc1ccc(N2CCCC2)cc1)c1ccccc1[N+](=O)[O-]	mHTT-CaM PPI inh 84
O=C(Nc1c2c(nn1-c1ccc(Cl)cc1)CSC2)c1ccc(Cl)c([N+](=O)[O-])c1	none
CC1(C)[C@@H]2CCC1(CS(=O)(=O)O)C(=O)C2	none (no result: Pf apPOL block)
CC(C)CCC(=O)N1CCN(c2nc(CN3CCC(C)CC3)cs2)CC1	none
COc1ccccc1N1CCN(C(=O)c2cccc(Br)c2)C(C)C1=O (configuration not stated)	none
CN(C)c1ccc(C(=O)N2CCC3(CC2)NC(=O)N(Cc2cccc(Cl)c2)C3=O)cc1	none
COc1cccc(/C=C2/C(=O)N(c3cccc(Cl)c3)N=C2C)c1	mHTT-CaM PPI inh 96.0
CCN(CC)c1ccc(N=Cc2c[nH]c3ccccc23)cc1	mHTT-CaM PPI inh 83.0
COc1cc(NC(=O)Cn2cnc([N+](=O)[O-])n2)cc([N+](=O)[O-])c1	none
N#CC1=C(N)OC(c2ccccc2)=C(n2cnc([N+](=O)[O-])c2)C1c1cccnc1 (configuration not stated)	none
CC(=O)c1ccc(NC(=O)c2ccc3nc(-c4ccco4)c(-c4ccco4)nc3c2)cc1	mHTT-CaM PPI inh 100
COc1cc(S(=O)(=O)n2nnc3ccccc32)ccc1Cl	mHTT-CaM PPI inh 88!
Cc1ccccc1Cn1cc(SCC(=O)NCc2ccco2)c2ccccc21	mHTT-CaM PPI inh 86
Cc1cccc(C(=O)Nc2ccc3ncnc(N4CCCCC4)c3c2)c1	none
Cc1nc2c(SCC(=O)Nc3ccc4c(c3)OCO4)nnc(-c3ccccc3)c2s1	none
CCc1cccc2c1NC(c1ccc(OC)c([N+](=O)[O-])c1)C1CC=CC21 (configuration not stated)	mHTT-CaM PPI inh 59.0
O=C(c1cccc(F)c1)N1CCN(Cc2ccccc2Br)CC1	none
CCOc1cc(-c2ccc(SC)cc2)cc(=O)c2c(C)oc(C)c12	mHTT-CaM PPI inh 70.0
CCOc1ccc(C2C3=C(CCCC3=O)NC3=C2C(=O)c2ccccc23)cc1 (configuration not stated)	mHTT-CaM PPI inh 74
O=C(NCCc1ccccc1)N1CCC2(CC1)Nc1cc(F)ccc1-n1cccc12	mHTT-CaM PPI inh 56
Cc1cccc(NC(=O)Cc2cn3cc(F)ccc3n2)c1C	none
O=C(c1ccccc1)N1CCC(CCNS(=O)(=O)c2ccc(F)c(Cl)c2)CC1	none
CCOC(=O)C1CCC(CNC(=O)N2CC(CC)Oc3ccccc32)CC1 (configuration not stated)	none
N#C/C(=C\c1c(F)cccc1Cl)c1nn(CCO)c(N)c1C#N	none
CCOc1ccc(Nc2cc(N3CCOCC3)c3noc4c3c2C(=O)c2ccccc2-4)cc1	none
C=CCn1c(SCC(=O)O)nnc1-c1cccs1	mHTT-CaM PPI inh 50
CC(=O)c1c(C)oc2ccc(NS(=O)(=O)c3cc(C)ccc3C)cc12	none
CCc1ccc(NC(=O)C2c3cc(OC)c(OC)cc3C(=O)N(C)C2c2ccc(OC)cc2)cc1 (configuration not stated)	none
CC(NC(=O)c1cn2c(n1)COCC2)c1ccccn1 (configuration not stated)	none
Cc1ccccc1CNC(=O)c1csc(-c2cn(C)c3ncccc23)n1	mHTT-CaM PPI inh 72
Cc1ccc(NC(=O)C(=O)NCC(c2cccnc2)N2CCc3ccccc3C2)cc1F (configuration not stated)	none
Cc1cc(OCC(=O)N2N=C(C3CCCCC3)CC2(O)C(F)(F)F)ccc1Cl (configuration not stated)	mHTT-CaM PPI inh 100
COc1ccc(C(NC(C)=O)c2ccc3cccnc3c2O)cc1OC (configuration not stated)	mHTT-CaM PPI inh 100.0
Cc1cc(C)cc(C(=O)NC2CCc3[nH]c4ccc(Br)cc4c3C2)c1 (configuration not stated)	none
COc1cc(SC)ccc1C(=O)N1CCN(c2ccc([N+](=O)[O-])cc2)CC1	none
COc1ccc(CCNc2ccc(C)cc2)cc1	mHTT-CaM PPI inh 71
CC(C)C1C(=O)N(Cc2cn(CCC3OCCO3)nn2)CCS(=O)(=O)N1Cc1ccc(-c2ccc(F)cc2)cc1 (configuration not stated)	mHTT-CaM PPI inh 53
O=S(=O)(Cc1ccc(C(F)(F)F)cc1)c1c[nH]c2ccccc12	none
